Our source for the Potency and activity, negative = inhibition values is PubChem BioAssay AID2546 (National Center for Advancing Translational Sciences (NCATS), 2010).

About 11,000 (3.5%) of roughly 310,000 compounds were called active. Entries that show only a call come without a potency. Inconclusive results (about 8%) are left out. Many of the other results were omitted from the sample, so actives are more common in it than they were. Unmarked numbers belong to inactive results. Calls follow the shape of the dose curve; as a rule, active = well fitted inhibition curve with a large enough effect; inconclusive = small, poorly fitted or top-dose-only effect, or effect the other way; inactive = flat fitted curve, though single readings scatter.
Potency is read from the fitted curve at half-maximal effect.

A short description of this assay: VP16 counterscreen qHTS for inhibitors of ROR gamma transcriptional activity.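 Also: Gal4-VP16 expression switched on by copper sulfate through the metallothionein promoter; nearly all actives have a fitted effect of over 50% in size.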 The following applies: Drosophila S2 Gal4-VP16 UAS-luciferase, luminescence, 20 h; series mostly up to 53.6 µM.
With `C=CCN1C(=O)C(Cc2cccc(Cl)c2)S/C1=N/N=C/c1ccco1` (centres undefined), the Potency entry was “inactive”.

As for `CC(Oc1ccccc1[N+](=O)[O-])C(=O)N/N=C/c1ccoc1` (centres undefined), the Potency entry was “inactive”.

For `COc1cc(NC(=O)CSc2ccc(-c3cccnc3)nn2)cc(OC)c1`, the Potency result was “inactive”.

For the compound `COc1cc(OC)cc(C(=O)NCCSCc2ccc(Cl)cc2)c1`, the Potency entry is “inactive”.

For the compound `Cc1ccccc1-n1c(C)cc(/C=N/NC(=O)c2ccc(CN3CCOCC3)cc2)c1C`, the activity, negative = inhibition was -2.91% [at 0.365 µM].

As to `O=C(Nc1nnc(-c2ccccc2)o1)c1cc(-c2cccs2)nc2ccccc12`, the Potency was 1 µM (active).

As for `O=C(CCCn1c(SCC(=O)c2ccccc2)nc2ccccc2c1=O)NCC1CCCO1` (centres undefined), the Potency result is “inactive”.

As to `S=C(NCCc1ccccc1)N1CCCCC1`, the Potency result was “inactive”.

For the compound `CC(C)(C)c1cc(C(=O)N/N=C/c2ccc([N+](=O)[O-])s2)n[nH]1`, the Potency was 12.6 µM (active).

For the compound `COC(=O)c1ccccc1NC(=O)CSc1n[nH]c(-c2ccncc2)n1`, the Potency entry is “inactive”.

With `CCN(Cc1ccncc1)C(=O)c1cccc(S(=O)(=O)N2CCOCC2)c1`, the Potency result is “inactive”.

Take `NC(=S)N/N=C/c1ccc([N+](=O)[O-])cc1`: the Potency result was “inactive”.

For the compound `NS(=O)(=O)c1ccc(CCNC(=S)Nc2ccc(S(N)(=O)=O)cc2)cc1`, the Potency entry was “inactive”.

Take `CCOc1ccc(N(CC(=O)NCCc2ccc(F)cc2)S(=O)(=O)c2ccccc2)cc1`: the Potency entry is “inactive”.

For the compound `N#C/C(=C(/O)COC(=O)COc1ccc(Cl)cc1)c1nc2ccccc2[nH]1`, the Potency is 12.6 µM (active).

Take `Cc1csc(=Nc2ccccc2)n1CCO`: the Potency result was “inactive”.

For the compound `O=C(CCC1CCN(C(=O)c2cccc(Cl)c2F)CC1)Nc1ccccc1`, the Potency entry was “inactive”.

Turning to `O=C(CN(Cc1ccc(Br)cc1)S(=O)(=O)c1ccccc1)NCc1ccncc1`, the Potency entry was “inactive”.

As for `COc1ccc(OCc2cc(C(=O)N3CCCC3)no2)c2ccccc12`, the Potency entry was “inactive”.

As to `O=C1CSC(=S)N1/N=C/c1ccc(O)c([N+](=O)[O-])c1`, the Potency entry is “inactive”.

With `COc1ccc(NC(=O)C2CCC(CNC(=O)[C@@H]3Cc4ccccc4CN3)CC2)cc1` (some centres undefined), the Potency entry was “inactive”.

In the case of `CCCCN1CCNC1=S`, the Potency entry is “inactive”.

Regarding `COc1ccc(NC(=O)c2nc(-n3nc(C)cc3C)ccc2Cl)cc1Cl`, the Potency result was “inactive”.

On to `C/C(=N\NC(=O)c1ccccc1F)c1ccccn1`, for which the Potency was 1.12 µM (active).

On to `COc1cccc(NC(=S)NCc2ccccn2)c1`, for which the Potency result is “inactive”.

As to `C=C(C)COc1ccc(-c2nc(N)ncc2-c2ccccc2OC)c(O)c1`, the Potency result was “inactive”.

In the case of `CCOc1ccc(-c2nc(N)ncc2-c2ccccc2OC)c(O)c1`, the Potency entry was “inactive”.

Take `COc1cc(/C=N/Nc2ccc(C)cc2)cc(Br)c1O`: the Potency entry was “inactive”.

With `COc1ccccc1N1CC(C(=O)Nc2nnc(SCC(=O)NCC3CCCO3)s2)CC1=O` (centres undefined), the Potency result was “inactive”.
